Here are results for 40 compounds from PubChem BioAssay (NCI).

Several values for one entry are separate records, joined by “and”; a condition that tells them apart may be missing. Equal entries are not always repeated. About 83,000 compounds went through this panel and 20% of them were active in at least one assay; those are over-represented in the sample as a whole.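 Interpretation: 100, growth as untreated; towards 0, rising growth inhibition; 0, no net growth; 0 to -100, cell death. Compounds scoring below 10 were considered active.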 Values without a mark were called inactive. Activity calls are given as the source filed them.

In the assay the test system is HL-60(TB) leukemia. The assay is described as follows: NCI-60 one-dose screen, 48 h (100 = growth as untreated, 0 = no growth, -100 = all killed). The following applies: 10 µM unless noted.
In the case of `CN1CCN(c2ccc(Nc3nc(NCCNS(=O)(=O)c4ccccc4)c4sccc4n3)cc2)CC1`, the growth was 103%.
In the case of `CCC(C)[C@H]1OC(=O)[C@H](C(C)C)N(C)C(=O)[C@@H](C(C)C)OC(=O)[C@H](C(C)C)N(C)C(=O)[C@@H](C(C)CC)OC(=O)[C@H](C(C)C)N(C)C1=O` (stereo not given in full) it was -47.7% (active).
Take `N#Cc1c(-c2cccs2)cc(-c2cnccn2)nc1SCC(=O)N/N=C/c1ccccc1`: the growth is 110%.
In the case of `COc1ccc(/C(=N\N=C(N)N)c2ccc(Cl)cc2)cc1OC` it was 44.9%; in that of `CC(C)(C)CC(C)(C)n1nnnc1C(Nc1nccs1)c1cc2cccc3ccc4cccc1c4c32` (stereo not given), 107%.
To `CCCCCc1ccc(S(=O)(=O)Nc2cccc(-c3csc(NC(=O)CCCCCN4CCN(CCO)CC4)n3)c2)cc1` belongs 63.4%; to `c1ccc(C(c2nc3ncncc3[nH]2)N2CSc3nc4ncncc4n3C2)cc1` (stereo not given), 39.8%.
In the case of `CCOP(=O)(OCC)OC[C@]12CCC(C)(C)C[C@H]1C1=CC[C@@H]3[C@@]4(C)C/C(=C\c5cccnc5)[C@H](OP(=O)(OCC)OCC)C(C)(C)[C@@H]4CC[C@@]3(C)[C@]1(C)CC2` it was -22.2% (active).
Regarding `COc1ccc(-n2c(SCc3n[nH]c(=S)o3)nc3ccc(Cl)cc3c2=O)cc1`, the growth was 109%.
In the case of `COc1cc(-c2nc(-c3ccccc3)[nH]c2-c2ccnc(NCCCNS(=O)(=O)c3ccc(C(F)(F)F)cc3)n2)ccc1Cl` it was 13.9% and 37.8%; in that of `C#CCOc1ccc(/C=N/Nc2nc(-c3cc4cc(Br)cc(Br)c4oc3=O)cs2)cc1`, 85.9%; in that of `NC(N)=Nc1ccc(Oc2cccc(Nc3ccc(Cl)c(C(F)(F)F)c3)c2)cc1`, 1.32% (active).
In the case of `COc1ccc(N2C(=O)c3cc(Cl)ccc3NC2SCc2ccccc2)cc1` (stereo not given), the growth is 114%.
In the case of `Cc1ccc(-c2nnc3sc(C4=Cc5ccccc5OC=C4)nn23)cc1` it was 85%; in that of `Cc1ccc2ccc3ccc(C)nc3c2n1.Cc1ccc2ccc3ccc(C)nc3c2n1.Oc1c(Cl)cc(Cl)c2ccc(CN3CCCCC3)nc12.[Ru]`, -52.1% (active); in that of `Cc1ccccc1NC(=O)/C=C/c1ccc(OCCOc2ccc3c(C)cc(=O)oc3c2)cc1`, 97.2%.
Turning to `COc1c(N2CC3CCCNC3C2)c(F)cc2c(=O)c(C(=O)N/N=C/c3ccc(F)cc3)cn(C3CC3)c12` (stereo not given), the growth was 72.8%.
To `CS(=O)(=O)Nc1cc(-c2ccc3ncc(C#N)c(Nc4cccc(Cl)c4F)c3c2)cnc1Cl` belongs 0.143% (active); to `COc1cccc(-c2nn(-c3ccccc3)cc2-c2ccnc(N3CCN(C(=O)Nc4ccc(F)cc4)CC3)c2)c1`, 11.2%.
To `Cc1ccc(N2CCN(C3=C(Cl)C(=O)c4ncccc4C3=O)CC2)cc1` belongs 3.39% (active); to `CCCC/C(=C\c1ccc(O)c(O)c1)C(=O)NC(Cc1ccccc1)C(=O)C(=O)NCCc1ccc(OC)cc1` (stereo not given), 92.5%; to `Oc1ccc(CSc2nnc(-c3ccc(Cl)cc3)o2)c2cccnc12`, 12.6%.
To `C/C(=N\NC(N)=S)c1nnn(-c2ccc([N+](=O)[O-])cc2)c1C` belongs 105%; to `O=c1/c(=C\c2ccc(-c3ccccc3)o2)sc2nc(-c3ccccc3)nn12`, 107%.
For `CC(C)C(/C=C/c1[nH]ncc1-c1cc(Cl)ccc1O)N1CCOCC1` (stereo not given), the growth is 93.5%.
For the compound `Cc1ccc(-c2cc(-c3cccc4ccccc34)n3c(n2)nc2ccccc23)cc1`, the growth is 7.27% (active).
In the case of `OC1CCN(CCCOc2c3ccccc3nc3c2oc2ccc(Cl)cc23)CC1` it was 14.4%; in that of `Oc1ccc(CSc2nnc(-c3ccc(Cl)cc3)n2-c2ccccc2)c2cccnc12`, 23.6%.
Consider `COc1cc(/C=C/C(=O)c2ccc(Cl)cc2)ccc1Oc1nc(NCCO)nc(N2CCOCC2)n1`, for which the growth is 93.7%.
Take `COc1cc(/C=N/n2cnc3oc(-c4ccccc4)cc3c2=N)cc(CN2CCOCC2)c1O`: the growth was 88.9%.
On to `Cn1cc(-c2cc(N)n3nc(-c4cn(C)c5ccc(Cl)cc45)cc3n2)c2cc(Cl)ccc21`, for which the growth was 31.5%.
As to `COc1ccc(C(C)=C(c2ccc(OCCN(C)C)cc2)c2ccc(OCCN(C)C)cc2)cc1`, the growth is -63.3% (active).
In the case of `O=C1C(SCc2ccccc2)=C(Cl)CN1c1ccccc1` it was 72.6%; in that of `Cc1ccc(S(=O)(=O)N/N=C/c2cn(-c3ccc(F)cc3)nc2-c2ccc(S(C)(=O)=O)cc2)cc1`, 97.5%; in that of `CCO/C=N/C1=C(C#N)C(c2ccc(Cl)cc2)c2sc3c(CC)cccc3c2O1` (stereo not given), -0.966% (active).
To `CCc1nn2c(C)cc(C)nc2c1Cc1ccc(/C=C/CN2CCN(CCOCCOCCN3CCN(C/C=C/c4ccc(Cc5c(CC)nn6c(C)cc(C)nc56)cc4)CC3)CC2)cc1` belongs -51.4% (active); to `C=C(C)[C@@H]1CC[C@]2(COCCCNCCC#N)CC[C@]3(C)[C@H](CC[C@@H]4[C@@]5(C)CC[C@H](OCCCNCCC#N)C(C)(C)[C@@H]5CC[C@]43C)[C@@H]12`, 0.0603% (active).
Regarding `CN1C(=O)N(C)C2C1NN=c1s/c(=C\c3ccccn3)c(=O)n12` (stereo not given), the growth was 101%.
Take `C/C(=N/N)c1nnn(-c2ccc(Br)cc2)c1C`: the growth is 102%.
In the case of `Cn1cc(-c2nn3cc(-c4ccncc4)nc3s2)c2cc(Br)ccc21` it was 17.3%.
